Rab9 prom act = qHTS Assay for Rab9 Promoter Activators; Huh7 Rab9 promoter-luciferase reporter, luminescence, 24 h; Potency, µM (series often up to 9.22 µM), for the others: at the top dose activation, negative = inhibition, most hits filed as activators; actives 2.8% (n = 320,000); also: % of control where 0% means no effect; nearly all actives have a fitted effect of over 60% in size
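Luminescence from Amplite-detected luciferase (10 minutes, ambient) reports Rab9 promoter activation. Before that, stable Rab9-luciferase Huh7 cells (1500/well, reduced-serum OP-MEM I plus 10% FBS) were exposed to compound for 24 hours at 37C.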
ELG1 genotoxic = qHTS screen for small molecules that induce genotoxicity in human embryonic kidney (HEK293T) cells expressing luciferase-tagged ELG1; actives 1.3% (n = 330,000); AID 504466, 2011; Potency, µM (series often up to 46 µM), without a hit: at the top dose activity change, positive = activation, hits mostly activators; HEK293T ELG1-luciferase reporter, luminescence, 16 h; also: % of control where 0% means no effect; nearly all actives have a fitted effect of over 60% in size
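HEK293T cells expressing luciferase-tagged ELG1 were exposed to compound or DMSO vehicle for 16 hr at 37 °C and 5% CO2. Luciferase activity was then measured with ONE-Glo after 30 min at room temperature.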
FLuc modulator = qHTS profiling assay for firefly luciferase inhibitor/activator using purifed enzyme and Km concentrations of substrates (counterscreen for miR-21 project). Potency, µM (doses to about 57.5 µM), without a hit: at the top dose activity change, negative = inhibition, hits mostly inhibitors. Luciferin 4-monooxygenase (Photinus pyralis), P08659. purified FLuc, Km substrates, luminescence inhibition. actives 6.9% (n = 360,000);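 also: plate controls were vehicle for no effect and reference inhibitor for full effect; nearly all actives have a fitted effect of over 55% in size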
Target sequence (P08659 whole entry, looked up): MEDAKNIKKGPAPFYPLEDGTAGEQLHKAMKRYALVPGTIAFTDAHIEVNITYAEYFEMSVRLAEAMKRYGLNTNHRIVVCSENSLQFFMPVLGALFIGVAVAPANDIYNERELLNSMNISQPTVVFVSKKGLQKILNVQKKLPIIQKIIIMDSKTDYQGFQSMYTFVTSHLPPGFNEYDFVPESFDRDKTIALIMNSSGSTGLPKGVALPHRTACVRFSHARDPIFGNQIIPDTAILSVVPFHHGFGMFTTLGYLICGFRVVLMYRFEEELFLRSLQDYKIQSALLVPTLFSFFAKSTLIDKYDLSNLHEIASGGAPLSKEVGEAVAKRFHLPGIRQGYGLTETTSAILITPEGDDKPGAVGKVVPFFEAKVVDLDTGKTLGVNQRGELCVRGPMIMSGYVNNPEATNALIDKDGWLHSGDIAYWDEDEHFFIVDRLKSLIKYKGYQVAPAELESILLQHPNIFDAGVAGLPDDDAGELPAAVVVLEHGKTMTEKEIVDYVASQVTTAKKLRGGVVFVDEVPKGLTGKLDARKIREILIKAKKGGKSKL
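Biochemical qHTS of compounds, final roughly 60 µM downward over six points, against 10 nM purified firefly luciferase using Km concentrations of substrates (10 uM D-luciferin, 10 uM ATP) in Tris acetate pH 7.5 buffer; luminescence output.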
SMN2 splice enh = qHTS Assay for Enhancers of SMN2 Splice Variant Expression; actives 2.8% (n = 210,000); Potency, µM (doses to about 46.1 µM), for the others: at the highest dose activity change, positive = activation, most hits filed as activators; HEK293 SMN2-luciferase splicing reporter, luminescence, 30-36 h; also: % of control where 0% means no effect; nearly all actives have a fitted effect of over 55% in size
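HEK293 cells carry an SMN2 […]–luciferase reporter in which exon 7 inclusion puts luciferase in frame. Cells were plated 10-12 h before compound addition, then incubated 30-36 h at 37C. ONE-Glo luminescence was read; sodium butyrate at 4.5 mM final served as control.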
NPC1 promoter act = qHTS Assay for NPC1 Promoter Activators. Huh7 NPC1 promoter luciferase reporter, 24 h. Potency, µM (top dose mostly 9.22 µM), without a hit: top-dose activation, hits mostly activators. actives 2.4% (n = 320,000). AID 485313, 2010; also: % of control where 0% means no effect; nearly all actives have a fitted effect of over 60% in size
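Luminescence read-out of NPC1 promoter-driven luciferase in stably transfected Huh7 cells; compounds delivered in DMSO and left 24 h at 37C, 5% CO2, qHTS titration format.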
Numbers without * were called inactive; u = inconclusive; x = not tested or not shown; [ ] = dose if it differs, or a comment. Most compounds without a hit are left out; they make up all but 7.4% or so of the library. Calls follow the shape of the dose curve; as a rule, active = well fitted curve in the direction sought with a large enough effect; inconclusive = small, poorly fitted or top-dose-only effect, or another doubt; inactive = no such curve, though single readings can be large; an effect the other way counts as inactive or inconclusive. Potency is read from the fitted curve at half-maximal effect.

SMILES	Rab9 prom act	ELG1 genotoxic	FLuc modulator	SMN2 splice enh	NPC1 promoter act
CC(C)(C)C1CCC(=O)N(CCSc2ccccc2)CC1 (stereo unspecified)	3.16µM*	u	7.57µM*	x	2.51µM*
CCOc1ccc(-c2nn[nH]n2)cc1	-4.4%	2.7%	10.7µM*	27.5%	10.2%
COc1ccc(-c2nc3sc(CCNC(=O)C(=O)Nc4c(C)cccc4C)c(C)n3n2)cc1	x	x	0.0%	x	x
NC(=S)N/N=C/c1ccc(-c2cccc([N+](=O)[O-])c2)o1	3.1%	-11.2%	u	-12.5%	3.7%
CC(C)c1ccc(C(=O)NCc2ccc(Cl)cc2)cc1	u	23.5%	u	15.8µM*	14.2%
N#C/C(=C/c1ccc(N2CCCCC2)o1)c1cccc(F)c1	6.3%	3.66µM*	2.13µM*	22.1%	-2.4%
COc1cccc(/C=C/C(=O)Nc2ccc3nc4n(c(=O)c3c2)CCCC4)c1OC	9.0%	-11.5%	12µM*	x	4.6%
CCCCOc1ccc(CNC(=O)c2ccc(NC(=O)N3CCCCc4ccccc43)cc2)cc1	x	x	-12.1%	x	x
CCOc1ccc2nc(N3CCC(C(=O)Nc4nnc(CC)s4)CC3)sc2c1	3.98µM*	11.6µM*	u	2.24µM*	1.12µM*
CCC(C(=O)OCc1csc(CC(=O)Nc2ccccc2C)n1)c1ccccc1 (stereo unspecified)	3.5%	-0.6%	2.0%	x	-1.0%
COc1ccccc1Nc1nc(N)nc(CSC(=S)N2CCCCC2)n1	21.5%	13.8%	16.9µM*	x	6.3%
O=C(Nc1ccsn1)c1ccc(Cl)cc1Cl	u	u	u	x	3.16µM*
O=C(COc1cc(Cl)c(Cl)cc1Cl)Nc1ccncc1	-5.2%	3.1%	-16.5%	-1.0%	1.0%
COc1cc2c(cc1NC(=O)c1ccc3c(c1)OCO3)oc1ccccc12	3.16µM*	11.6µM*	6.75µM*	14.1µM*	u
CCOc1ccc2nc(N3CCN(C(=O)CS(=O)(=O)c4ccc(F)cc4)CC3)sc2c1	x	x	3.01µM*	x	x
CCOc1ncccc1C(=O)OCC(=O)Nc1ccc(-c2nc3ccc(C)cc3s2)cc1	0.355µM*	7.31µM*	5.36µM*	1.58µM*	0.447µM*
COc1ccc(N/C=C\C(=O)c2ccc3ccccc3c2)cc1	2.82µM*	16.8%	u	x	2µM*
O=C(CSc1ccc(-c2ccc(Br)cc2)nn1)N1CCOCC1	9.9%	-5.8%	15.1µM*	-12.9%	29.8%
O=C(/C=C/c1ccc(Cl)cc1Cl)Nc1cccc(S(=O)(=O)NC2=NCCCCC2)c1	19.2%	5.5%	2.39µM*	14.6%	21.9%
CN1CCN(C(=O)c2ccc(-c3cccs3)s2)CC1	2.24µM*	u	10.7µM*	x	1.78µM*
CC(C)(C)c1nc2scc(-c3ccc(Cl)cc3)c2c(=O)o1	-1.2%	-4.3%	1.3%	19.3%	-0.7%
CCC(Sc1nc(-c2ccc(F)cc2)nc2c1Cc1c(CO)cnc(C)c1O2)C(=O)Nc1ccc(F)cc1 (stereo unspecified)	x	x	3.0%	x	x
Cc1ccccc1C(=O)O/N=C(\N)c1ccncc1	3.16µM*	u	4.26µM*	x	u
NC(=O)c1cn(-c2ccccc2)nc1-c1cc2ccccc2oc1=O	-4.2%	1.5%	2.5%	-5.6%	-1.4%
C/C(CC(=O)Nc1ccc(Cl)c(C(F)(F)F)c1)=N\NC(=O)c1ccccc1O	-0.6%	-5.8%	16.9µM*	9.8%[1.84 µM]	0.6%
SMILES	Rab9 prom act	ELG1 genotoxic	FLuc modulator	SMN2 splice enh	NPC1 promoter act
O=C(N/N=C/c1c(O)ccc2ccccc12)c1cccc(C(F)(F)F)c1	-29.3%	-7.6%	1.4%	-106.3%	-16.3%
CCS(=O)CC(=O)Nc1c(-c2ccccc2)oc2ccccc2c1=O (stereo unspecified)	-5.5%	4.3%	-3.8%	x	-1.1%
CCOCC(=O)Nc1nc2ccc(S(C)(=O)=O)cc2s1	15.8%	7.4%	u	u	2.0%
Fc1ccc(C2=CC(c3cccs3)n3nnnc3N2)cc1 (stereo unspecified)	8.5%	5.1%	-1.5%	x	-2.2%
Cc1ccc2nc(Nc3nc(=O)c4ccccc4n3C)nc(C)c2c1	11.1%	-3.7%	2.13µM*	5.4%	9.6%
O=C(c1ccc(Br)cc1)N1CCC2(CC1)NCCc1[nH]cnc12	4.1%	-2.2%	0.8%	x	-6.9%
CCOc1ccc(NC(=O)Nc2ccc3nccnc3c2)cc1	4.9%	-11.6%	19µM*	-22.1%	-0.3%
CCOc1ccccc1N(CC)C(=O)c1noc2c1COc1ccc(C)cc1-2	x	x	0.2%	x	x
CCc1ccc(NC2=CC(=O)C(=O)c3ccccc32)cc1	-4.4%	-5.8%	10.7µM*	x	1.3%
c1ccc2c(c1)ncc1cccn12	13.0%	-8.0%	-3.3%	-0.4%	-0.9%
COc1cn(-c2ccccc2)nc1C(=O)Nc1ccccc1	u	16.0%	13.5µM*	x	u
CCCCc1nc2cc(C(=O)N3CCN(c4nc(C)cnc4C)CC3)ccc2o1	u	3.9%	15.1µM*	x	u
O=C1/C(=C\c2ccco2)SC(=S)N1Cc1ccccc1	1.3%	-0.5%	-1.9%	-32.5%	23.5%
Cc1cc2c(cc1C)CN(c1ccccc1)C2	1µM*	2.31µM*	0.675µM*	x	1.12µM*
Cc1cc(S(=O)(=O)Nc2ccc3c(c2)n(C)c(=O)n3C)ccc1F	-4.8%	u	2.5%	-34.8%	-4.8%
COC(=O)CSc1nc(N)c2c3c(sc2n1)C(c1ccccc1)SC(c1ccccc1)C3 (stereo unspecified)	-1.4%	4.2%	-3.5%	12.4%	-5.5%
COc1ccc2oc(C(=O)Nc3nc(-c4ccccn4)cs3)c(C)c2c1	0.4%	-7.5%	u	x	5.4%
COc1ccc2nc3sc(C(=O)NCc4cccs4)c(N)c3cc2c1	3.98µM*	u	0.757µM*	3.55µM*	3.55µM*
O=[N+]([O-])c1ccccc1COc1ccc(Cl)c2cccnc12	0.282µM*	1.64µM*	0.536µM*	x	0.631µM*
Cc1cc(C)cc(C(=O)Nc2cccc(NC(=O)c3ccco3)c2)c1	-2.8%	-1.8%	u	x	3.3%
Cn1c(CS/C(N)=N/N=C/c2ccccc2)c(Br)c(=O)n1-c1ccccc1	21.9%	3.0%	15.1µM*	1.7%	9.2%
Cc1noc(C)c1NC(=O)N(C)C[C@H]1Oc2ccc(NC(=O)Nc3ccccc3)cc2C(=O)N([C@H](C)CO)C[C@@H]1C	x	2.0%	x	x	x
CC1Oc2ccccc2C(=O)N(CC(=O)c2ccc3c(c2)OCCO3)C1=O (stereo unspecified)	28.1%	12.4%	4.78µM*	x	23.5%
Cc1nc(CSc2ccc(Br)cc2)cs1	3.9%	11.5%	16.9µM*	x	-1.4%
COc1cc(C(=O)NCCc2sc(-c3ccc(C)cc3)nc2C)cc(OC)c1OC	x	x	-17.1%	x	x
Cc1cc2nn(-c3ccc(Cl)cc3)nc2cc1N	22.0%	u	0.338µM*	x	u
